In the supplement of paper PMC10849652:
Targets with a hit are over-represented here; the source holds about 8,800 in all. About 0.5% of all pairs of compound and target were hits.

Columns and labels:
Test in all cases: log2 fold change, soluble protein after heating vs DMSO (PISA); higher = thermal stabilisation; K562 lysate, 10 uM; active = over 0.2 and 3.5 SD of the protein, either way, in both replicates (recomputed)
[1] = compound: NCC(=O)Nc1ccc(-n2nc(C(F)(F)F)cc2-c2ccc3c(ccc4ccccc43)c2)cc1
Outline: (§1)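 K562 pellets were dounce-homogenised in PBS pH 7.4 with 1 mM MgCl2, and the crude extract at 1 mg/mL protein was treated with 10 μM compound for 30 min. Aliquots were heated for 3 min across 48°C-58°C, pooled, and brought to 0.5% NP-40 at 4°C; soluble protein was the supernatant after 21,000xg for 90 min. Soluble protein was quantified by TMTpro 16plex LC-MS/MS with channel sums equalised, and reported as log2 fold change in thermal stability against DMSO controls, with values from duplicates.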

vorinostat = compound: O=C(CCCCCCC(=O)Nc1ccccc1)NO [vorinostat]
Outline: as §1

silmitasertib = compound: O=C(O)c1ccc2c(c1)nc(Nc1cccc(Cl)c1)c1ccncc12 [silmitasertib]
Outline: as §1

[2] = compound: O=C1NC(=O)C(c2cnc3ccccn23)=C1c1cn2c3c(cc(F)cc13)CN(C(=O)N1CCCCC1)CC2
Outline: as §1

entospletinib = compound: c1cn2cc(-c3ccc4cn[nH]c4c3)nc(Nc3ccc(N4CCOCC4)cc3)c2n1 [entospletinib]
Outline: as §1

Measured: log2 fold change

CHD3 isoform 3 (UniProt Q12873)
active: vorinostat -0.316
inactive: [1] 0.022 | silmitasertib 0.032 | [2] -0.004 | entospletinib 0.002

ATP5PF isoform 2 (UniProt P18859)
Chain of UniProt P18859 (P18859 whole entry, looked up): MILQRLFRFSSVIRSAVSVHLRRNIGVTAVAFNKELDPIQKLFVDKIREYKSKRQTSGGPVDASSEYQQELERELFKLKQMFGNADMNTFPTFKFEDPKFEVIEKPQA
inactive: [1] -0.002 | vorinostat 0.206 | silmitasertib -0.116 | [2] 0.053 | entospletinib -0.003

CCDC186 (UniProt Q7Z3E2)
Chain of UniProt Q7Z3E2 (Q7Z3E2 whole entry, looked up): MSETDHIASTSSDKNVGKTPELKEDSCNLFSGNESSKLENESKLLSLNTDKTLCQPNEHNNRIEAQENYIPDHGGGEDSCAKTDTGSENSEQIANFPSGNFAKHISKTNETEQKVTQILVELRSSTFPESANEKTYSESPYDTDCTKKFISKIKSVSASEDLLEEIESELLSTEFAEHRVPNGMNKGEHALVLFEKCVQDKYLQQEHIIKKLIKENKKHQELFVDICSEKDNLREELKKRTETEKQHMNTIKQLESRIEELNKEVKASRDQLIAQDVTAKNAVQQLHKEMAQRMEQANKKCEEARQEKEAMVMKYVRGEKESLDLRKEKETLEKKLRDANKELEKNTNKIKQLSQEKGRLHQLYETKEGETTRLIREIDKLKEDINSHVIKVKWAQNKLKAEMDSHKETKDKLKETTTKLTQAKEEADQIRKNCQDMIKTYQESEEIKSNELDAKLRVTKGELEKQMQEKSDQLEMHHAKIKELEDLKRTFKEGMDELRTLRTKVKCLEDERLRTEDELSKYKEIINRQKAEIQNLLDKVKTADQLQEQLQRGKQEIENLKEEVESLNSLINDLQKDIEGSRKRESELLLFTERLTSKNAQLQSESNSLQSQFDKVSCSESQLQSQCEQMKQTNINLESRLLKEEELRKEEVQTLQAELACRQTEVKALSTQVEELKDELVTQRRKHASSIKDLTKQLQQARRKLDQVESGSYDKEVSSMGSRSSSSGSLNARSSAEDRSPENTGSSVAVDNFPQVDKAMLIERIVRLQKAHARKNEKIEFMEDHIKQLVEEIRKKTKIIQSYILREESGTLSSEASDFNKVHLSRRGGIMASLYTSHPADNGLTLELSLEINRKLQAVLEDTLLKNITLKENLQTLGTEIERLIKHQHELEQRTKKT
inactive: [1] 0.052 | vorinostat 0.005 | silmitasertib 0.057 | [2] 0.012 | entospletinib -0.01

BRAT1 (UniProt Q6PJG6)
Chain of UniProt Q6PJG6 (Q6PJG6 whole entry, looked up): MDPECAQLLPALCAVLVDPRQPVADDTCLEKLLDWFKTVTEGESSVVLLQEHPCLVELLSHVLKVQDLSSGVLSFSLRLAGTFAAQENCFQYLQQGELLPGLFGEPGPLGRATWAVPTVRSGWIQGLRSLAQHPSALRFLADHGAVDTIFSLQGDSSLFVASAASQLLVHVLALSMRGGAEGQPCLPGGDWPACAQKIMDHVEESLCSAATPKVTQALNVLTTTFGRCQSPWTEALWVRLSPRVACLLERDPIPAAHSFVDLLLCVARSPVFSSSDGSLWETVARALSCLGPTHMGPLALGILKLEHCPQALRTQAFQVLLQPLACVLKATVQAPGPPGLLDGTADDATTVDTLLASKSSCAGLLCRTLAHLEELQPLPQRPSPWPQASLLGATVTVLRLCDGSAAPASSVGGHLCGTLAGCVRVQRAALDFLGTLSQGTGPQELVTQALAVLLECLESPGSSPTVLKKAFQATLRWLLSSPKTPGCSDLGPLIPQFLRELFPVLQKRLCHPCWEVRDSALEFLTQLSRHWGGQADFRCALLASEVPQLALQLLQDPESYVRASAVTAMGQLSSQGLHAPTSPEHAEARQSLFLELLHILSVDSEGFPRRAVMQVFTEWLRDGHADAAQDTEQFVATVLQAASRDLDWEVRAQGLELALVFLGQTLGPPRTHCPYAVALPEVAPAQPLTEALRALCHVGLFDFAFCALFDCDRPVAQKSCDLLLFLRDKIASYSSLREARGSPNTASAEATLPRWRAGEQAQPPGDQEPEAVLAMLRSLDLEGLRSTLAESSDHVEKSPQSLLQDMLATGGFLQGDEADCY
inactive: [1] 0.015 | silmitasertib -0.002 | [2] -0.013 | entospletinib 0.004
active: vorinostat -0.32

BLM (UniProt P54132)
inactive: [1] 0.03 | vorinostat -0.056 | silmitasertib 0.044 | [2] 0.003 | entospletinib -0.002

CDC42BPA isoform 6 (UniProt Q5VT25)
Chain of UniProt Q5VT25 (Q5VT25 whole entry, looked up): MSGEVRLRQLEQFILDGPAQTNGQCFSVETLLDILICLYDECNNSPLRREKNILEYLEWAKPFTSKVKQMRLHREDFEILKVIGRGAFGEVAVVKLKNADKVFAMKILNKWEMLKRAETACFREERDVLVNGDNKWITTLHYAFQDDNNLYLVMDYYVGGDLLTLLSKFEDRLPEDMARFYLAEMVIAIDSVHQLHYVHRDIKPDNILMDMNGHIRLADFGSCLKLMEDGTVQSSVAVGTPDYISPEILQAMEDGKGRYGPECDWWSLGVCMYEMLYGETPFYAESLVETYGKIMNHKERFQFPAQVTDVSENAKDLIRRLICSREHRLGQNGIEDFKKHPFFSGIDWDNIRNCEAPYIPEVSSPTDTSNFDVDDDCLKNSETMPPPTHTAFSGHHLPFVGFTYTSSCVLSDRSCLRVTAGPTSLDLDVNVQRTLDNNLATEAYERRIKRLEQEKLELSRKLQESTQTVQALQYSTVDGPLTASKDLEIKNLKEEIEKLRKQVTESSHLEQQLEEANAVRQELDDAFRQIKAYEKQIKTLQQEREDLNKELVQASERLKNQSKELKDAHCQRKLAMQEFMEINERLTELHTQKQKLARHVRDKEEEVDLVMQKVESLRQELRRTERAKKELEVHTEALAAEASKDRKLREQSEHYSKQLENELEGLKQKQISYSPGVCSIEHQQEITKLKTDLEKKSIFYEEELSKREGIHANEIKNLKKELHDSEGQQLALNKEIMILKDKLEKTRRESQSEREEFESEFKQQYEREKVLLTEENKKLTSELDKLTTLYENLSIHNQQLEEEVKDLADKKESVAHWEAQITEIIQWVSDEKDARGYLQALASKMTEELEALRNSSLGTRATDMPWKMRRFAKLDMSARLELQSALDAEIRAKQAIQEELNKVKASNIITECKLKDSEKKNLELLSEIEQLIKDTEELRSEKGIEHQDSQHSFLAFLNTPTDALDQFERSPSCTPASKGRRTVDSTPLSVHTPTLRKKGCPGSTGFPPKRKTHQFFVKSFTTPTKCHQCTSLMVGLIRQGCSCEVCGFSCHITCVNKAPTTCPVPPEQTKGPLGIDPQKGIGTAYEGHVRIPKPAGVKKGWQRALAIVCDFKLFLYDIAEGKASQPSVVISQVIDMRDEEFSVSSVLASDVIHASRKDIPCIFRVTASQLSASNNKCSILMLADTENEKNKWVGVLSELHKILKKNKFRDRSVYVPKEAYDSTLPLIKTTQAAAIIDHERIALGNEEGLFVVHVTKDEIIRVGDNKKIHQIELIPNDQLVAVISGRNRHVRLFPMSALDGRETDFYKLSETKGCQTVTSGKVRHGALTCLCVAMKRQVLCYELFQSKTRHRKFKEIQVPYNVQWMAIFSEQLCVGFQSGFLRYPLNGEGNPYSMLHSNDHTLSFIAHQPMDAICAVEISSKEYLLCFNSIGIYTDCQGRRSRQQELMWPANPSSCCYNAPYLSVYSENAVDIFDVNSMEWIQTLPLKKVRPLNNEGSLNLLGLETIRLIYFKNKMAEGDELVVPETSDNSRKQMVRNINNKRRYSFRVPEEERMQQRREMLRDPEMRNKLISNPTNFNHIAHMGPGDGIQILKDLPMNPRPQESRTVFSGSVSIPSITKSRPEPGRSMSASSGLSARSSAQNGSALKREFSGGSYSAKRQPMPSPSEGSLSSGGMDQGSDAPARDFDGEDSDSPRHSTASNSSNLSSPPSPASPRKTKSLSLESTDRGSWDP
active: vorinostat -0.224
inactive: [1] -0.008 | silmitasertib 0.018 | [2] 0.001 | entospletinib 0

C12orf45 (UniProt Q8N5I9)
Chain of UniProt Q8N5I9 (Q8N5I9 whole entry, looked up): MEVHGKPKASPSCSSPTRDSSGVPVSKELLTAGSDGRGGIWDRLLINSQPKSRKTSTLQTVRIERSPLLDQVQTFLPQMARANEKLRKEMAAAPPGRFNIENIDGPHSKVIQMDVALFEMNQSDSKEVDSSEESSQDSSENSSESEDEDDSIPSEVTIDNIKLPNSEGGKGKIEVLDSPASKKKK
inactive: [1] 0.063 | vorinostat 0.012 | silmitasertib -0.059 | [2] -0.027 | entospletinib 0

C18orf32 (UniProt Q8TCD1)
Chain of UniProt Q8TCD1 (Q8TCD1 whole entry, looked up): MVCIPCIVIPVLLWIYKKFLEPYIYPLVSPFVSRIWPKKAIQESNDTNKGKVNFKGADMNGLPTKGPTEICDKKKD
active: vorinostat -0.486
inactive: [1] 0.004 | silmitasertib -0.021 | [2] 0.017 | entospletinib -0.071

CCNC (UniProt P24863)
Chain of UniProt P24863 (P24863 whole entry, looked up): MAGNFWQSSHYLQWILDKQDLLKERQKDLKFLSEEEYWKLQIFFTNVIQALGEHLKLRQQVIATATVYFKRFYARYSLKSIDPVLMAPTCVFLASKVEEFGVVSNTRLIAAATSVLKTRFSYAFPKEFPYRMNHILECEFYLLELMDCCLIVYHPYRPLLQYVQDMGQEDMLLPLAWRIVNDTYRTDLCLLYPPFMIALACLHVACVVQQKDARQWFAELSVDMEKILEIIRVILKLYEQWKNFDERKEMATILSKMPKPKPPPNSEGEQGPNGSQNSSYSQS
inactive: [1] 0.159 | vorinostat -0.001 | silmitasertib 0.338 | [2] -0.092 | entospletinib 0.029
